# Screening results deposited in PubChem BioAssay by several laboratories.
# Shown is part of a subset that was picked to be rich in hits.
# RmlCD inh 1536: blocks M. tuberculosis RmlC and RmlD coupled enzymes; P9WH09+P9WH11; RmlC+RmlD coupled enzyme assay, percent inhibition; primary screen in compound mixtures; inhibition, % at 3.6 µM; actives 0.03% (n = 160,000); in the data active = inhibition mostly above about 34%, no sharp cut-off; inconclusive = no clear call, values can overlap the other calls; inactive = mostly below about 22%
# Target sequence (P9WH09 whole entry, looked up): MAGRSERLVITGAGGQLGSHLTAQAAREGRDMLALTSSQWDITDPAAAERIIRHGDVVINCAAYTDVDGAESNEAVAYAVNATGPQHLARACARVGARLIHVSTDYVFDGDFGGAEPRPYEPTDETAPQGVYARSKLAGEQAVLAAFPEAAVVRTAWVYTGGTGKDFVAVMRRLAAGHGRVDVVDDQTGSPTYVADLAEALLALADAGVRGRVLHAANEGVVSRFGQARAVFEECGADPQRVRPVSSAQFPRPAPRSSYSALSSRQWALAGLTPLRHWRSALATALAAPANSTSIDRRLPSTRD
# Target sequence (P9WH11 whole entry, looked up): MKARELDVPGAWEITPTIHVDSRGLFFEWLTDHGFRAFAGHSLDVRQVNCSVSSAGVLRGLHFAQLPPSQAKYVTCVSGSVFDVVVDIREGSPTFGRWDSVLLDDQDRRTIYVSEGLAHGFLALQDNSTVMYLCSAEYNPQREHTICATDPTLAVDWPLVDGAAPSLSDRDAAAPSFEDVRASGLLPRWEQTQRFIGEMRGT
# YopH inh: inhibitors of Yersinia enterocolitica YopH tyrosine phosphatase. actives 0.16% (n = 140,000). fluorescence Ex485/Em525. inhibition, % (test concentration not listed); in the data active = inhibition above about 50%
# Starred values were filed as active, the others as inactive; ? = inconclusive; nt = no result shown.
SMILES,RmlCD inh 1536,YopH inh
CCN1/C(=C/C=C/c2oc3ccc(-c4ccccc4)cc3[n+]2CC)Oc2ccc(-c3ccccc3)cc21,-10.4,nt
N#Cc1cnn2c(-c3ccccc3)ccnc12,11.4,0.4
Cc1ccnc(SCC(=O)Nc2sc3c(c2C#N)CCC(C(C)(C)C)C3)n1 (stereo unspecified),nt,1.1
COc1ccc(NC(=O)/C(Cl)=C(/Cl)S(=O)Cc2ccccc2Cl)cn1 (stereo unspecified),12.0,nt
COc1ccc(-c2cc(C(F)(F)F)n3nc(C(=O)N(C)Cc4ccccc4)cc3n2)cc1OC,40.3*,nt
O=[N+]([O-])c1ccc(-c2csc3[n+]2CCS3)cc1,nt,50.9*
COC(=O)c1ccc(Cl)c(NC(=O)CN2CCN(Cc3ccccc3)CC2)c1,nt,63.7*
O=C1CC(=O)N(CCc2ccccc2)C(=O)N1CCc1ccccc1,9.8,-33.5
COc1ccc(-c2ccnc3c(C#N)cnn23)cc1,44.3*,nt
CCCCn1c(-c2cccs2)nc2nc3ccccc3nc21,nt,-20.6
O=C1/C(=C/c2cccs2)SC(=S)N1c1cccc(O)c1,12.9,nt
Cc1c(Cl)cn2c(=O)cc(CN3CCN(c4ccc(F)cc4)CC3)nc2c1Cl,-7.1,nt
CCOC(=O)c1nc(C)n(-c2ccc(Cl)cc2)n1,9.1,51.9*
Cc1ccc(S(=O)(=O)N2CCCC(C(=O)NCc3ccco3)C2)cc1Cl (stereo unspecified),nt,56.2*
O=C1CC(N(O)c2ccccc2)C(=O)N1c1cc(Cl)cc(Cl)c1 (stereo unspecified),14.9,-28.9
c1ccc(-c2cn3c(n2)SCC3)cc1,nt,-15.4
Cc1[nH]n(-c2ccccc2)c(=O)c1Sc1ccc(Cl)cc1,4.1,-1.2
COc1ccc(NC(=S)N2CCC(C(=O)c3ccc(C)cc3)CC2)c(OC)c1,2.3,nt
CCOc1ccc(NC(=S)Nc2ccc3nsnc3c2)cc1,-10.3,84.2*
Cc1ccc(S(=O)(=O)N2CCCN(C(=O)OC(C)(C)C)CC2)cc1,-30.3,nt
CC1(CCl)N([O-])C2=C(CCCC2)[N+]1=O (stereo unspecified),7.9,nt
Oc1ccc(C=Nc2ccc3ncccc3c2)c(O)c1,-6.4,72.5*
Cc1c(N2C(=O)/C(=C3/C(=O)N(C)c4ccccc43)SC2=S)c(=O)n(-c2ccccc2)n1C,-6.0,-29.1
Cc1ccc(Cl)cc1NC(C#N)c1ccccc1 (stereo unspecified),-9.4,nt
O=C(NCc1ccccn1)C1CCN(S(=O)(=O)c2cc(Cl)ccc2Cl)CC1,5.2,nt
SMILES,RmlCD inh 1536,YopH inh
CCN1C(=O)N(c2cccc3ccccc23)C(C)=CC1(C)C,nt,9.1
CC(=O)Nc1nc(-c2cc([N+](=O)[O-])cs2)cs1,-10.1,nt
COc1ccc(C)cc1NC(=O)C(=O)NNC(=O)COc1ccc(Cl)cc1,-10.4,nt
O=C1C(=O)c2ccccc2-c2ccccc21,-5.2,100.4*
COC(=O)Cc1c(C)c2ccc(OC(=O)c3ccco3)cc2oc1=O,83.0*,-40.7
COc1cc2c(C#N)c(N3CCCC3)nc(N)c2c(N)n1,4.1,nt
CCOC(=O)c1oc2ccccc2c1CSc1nnnn1-c1ccc(OC)cc1,-4.0,4.1
CC[n+]1ccc2cc(OC)c(OC)cc2c1Cc1ccc(OC)c(OC)c1,9.5,nt
CCN(CC)c1ccc(/C=N/Nc2ccc(C)cc2)c(O)c1,10.7,82.8*
CC(=O)Nc1ccc(-c2nnc(SCC(=O)n3c4c(c5ccccc53)CCCC4)n2C)cc1,nt,75.3*
CC(C)(C)C(=O)[C@@H]1[C@@H]2C(=O)N(c3ccc4c(c3)OCCO4)C(=O)[C@@H]2C2c3ccccc3C=CN21 (stereo partly specified),nt,4.5
CCOC(=O)c1sc(N)c(C(=O)Nc2ccccc2)c1C,-0.6,nt
CCC(C)n1c(NC(=O)c2ccccc2)c(C#N)c2nc3ccccc3nc21 (stereo unspecified),nt,14.1
[O-]/[N+](=C/c1ccc(F)cc1)c1ccccc1,-9.3,53.2*
CCNc1nc(OC)nc(SCC(=O)Nc2ccccc2)n1,14.6,nt
C=CCc1cccc2cc(C(=O)Nc3ccc(S(=O)(=O)Nc4nnc(CC)s4)cc3)c(=O)oc12,-5.0,75.3*
Cc1noc(NS(=O)(=O)c2ccc(NC(=O)COc3ccc(Cl)cc3Cl)cc2)c1C,12.2,-30.9
COc1ccccc1NC(=O)COc1ccccc1C(=O)Nc1ccccc1,-9.6,nt
Cc1ccccc1Oc1nc(-c2ccccn2)nc2ccccc12,4.2,nt
COc1cccc(/C=N/NC(=O)c2cc3c(OC)cccc3[nH]2)c1O,68.7*,-43.4
O=C1C=CC(=O)C(C2=C3C(=O)N(CCc4ccccc4)CC(=O)N3CCC2)=C1,nt,66.8*
N[C@@H](C(=O)N[C@@H]1C(=O)N2C(C(=O)O)=C(Cl)CS[C@H]12)c1ccccc1,nt,97.1*
Cc1ccc(C2CC(=O)Oc3cc(O)ccc32)cc1 (stereo unspecified),nt,-14.5
COc1cccc(OCCc2c(C)n[nH]c2C)c1,4.1,-19.9
O=C(/C(=C(\[O-])c1ccccc1)[n+]1ccc2ccccc2c1)c1ccccc1,-10.8,69.2*
Cc1[nH]c2ccccc2c1CN1CCC(Cc2ccccc2)CC1,-9.7,nt
